Bfl-1 A1 inh = inhibitors of the anti-apoptotic protein A1, read as caspase activation; MEF A1-2A-BIM cells, Caspase-Glo 3/7 luminescence, 3 h; percent of clofoctol response, vehicle zero; caspase activation, % (test concentration not listed); 0.066% of 330,000 active; AID 2462;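 active = over half of replicate activation scores above 10%, or exactly half above 10 with the replicate mean above 10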
NTR1 ag = agonists of human neurotensin receptor NTR1 | NTR1-U2OS beta-arrestin-GFP spot imaging, agonist mode | 0.17% of 330,000 active | activation, % at 20 µM;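 active = activation at or above 40% of the spot to cytoplasm intensity ratio, with at least 20 cells analyzed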;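 note: 0% = DMSO without peptide and 100% = 100 nM NTR1 peptide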
B2AR ag = agonists of human beta-2 adrenergic receptor inducing internalization | P07550 | Am2.2-beta2AR cells, FAP receptor internalization, flow cytometry | response, % (no concentration beside the values) | 0.43% of 340,000 active | AID 504454;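 active = response above a set limit, near 3 SD of response in nonfluorescent compounds, cut at about 42% in these data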
TLR4-MyD88 BLA = blocks binding of human TLR4 to MyD88 | HeLa CL3-4 TLR4/MyD88 BLA complementation, FRET ratio | 0.18% of 200,000 active | O00206+Q99836 | inhibition, % at 8.4 µM; in the data active = inhibition above about 25%;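 note: 0% = vehicle and 100% = reference inhibitor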
NOD2 RIPK2 PPI = NOD2-RIPK2 protein interaction inhibition. inhibition, % at 4.98 µM. O43353. 0.38% of 360,000 active. CHO BLA complementation NOD2-RIPK2, CCF4 ratio; in the data active = inhibition above about 21%;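 note: 0% = vehicle only and 100% = reference blocker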
Target sequence (O43353 whole entry, looked up): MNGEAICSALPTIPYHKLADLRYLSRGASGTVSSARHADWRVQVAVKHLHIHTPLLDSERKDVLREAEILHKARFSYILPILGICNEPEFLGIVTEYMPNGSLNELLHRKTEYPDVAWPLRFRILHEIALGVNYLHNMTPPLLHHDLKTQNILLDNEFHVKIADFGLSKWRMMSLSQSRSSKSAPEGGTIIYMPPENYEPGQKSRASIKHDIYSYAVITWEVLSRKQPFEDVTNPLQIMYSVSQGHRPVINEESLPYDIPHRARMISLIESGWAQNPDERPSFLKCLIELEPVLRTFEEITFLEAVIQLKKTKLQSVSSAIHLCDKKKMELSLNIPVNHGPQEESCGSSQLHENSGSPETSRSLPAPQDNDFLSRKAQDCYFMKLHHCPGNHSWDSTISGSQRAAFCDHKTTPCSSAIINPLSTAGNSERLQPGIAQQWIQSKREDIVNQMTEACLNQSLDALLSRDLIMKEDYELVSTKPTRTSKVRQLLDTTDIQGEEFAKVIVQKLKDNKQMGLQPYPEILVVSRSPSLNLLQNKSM
TLR9-MyD88 inh = inhibitors of human TLR9-MyD88 binding; Q9NR96+Q99836; CHO BLA complementation TLR9-MyD88, CCF4 FRET ratio; inhibition, % at 4.98 µM; 0.21% of 340,000 active; AID 504734;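 active = inhibition above the mean over all tested compounds plus 3 SD, cut at about 21% in these data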;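 note: 0% = DMSO only wells and 100% = clavulanate BLA inhibitor control wells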
B2AR ag CP1 = human beta-2 adrenergic receptor agonism, cherry pick; shares compounds with B2AR ag; percent response (surface receptor), % at 10 µM; 25% of 1,100 active; Am2.2-beta2AR cells, FAP surface receptor, flow cytometry; stronger effect = lower value; AID 540358;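 active = surface receptor percent response at or below 58%, roughly 3 SD from nonfluorescent compounds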
B2AR FAP counter = flagged in Am2.2 fluorescence counterscreen for beta-2AR agonists; shares compounds with B2AR ag; Am2.2 cells, FAP fluorogen flow cytometry; stronger effect = lower value; calls only at 10 µM; 1,100 tested, under 10 active; AID 588765;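 active = percent response below a set limit in fluorescence channel 1 and below 50% in channel 8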
* hit, by the source's call; i = inactive; ? = inconclusive; / = no result shown. In the library only some 0.97% were active in any assay of this set; here they are far more common.

SMILES | Bfl-1 A1 inh | NTR1 ag | B2AR ag | TLR4-MyD88 BLA | NOD2 RIPK2 PPI | TLR9-MyD88 inh | B2AR ag CP1 | B2AR FAP counter
O=C(NC1CC1)c1cccc(NC(=O)C2CC2)c1 | / | / | -11 | / | 3 | 2 | / | /
Nc1ccc2c(c1)C(=O)c1ccccc1-2 | 0 | 0 | -5 | / | -1 | 0 | / | /
Cc1c(Cl)cccc1N1C(=O)C(N2C(=O)c3cccc([N+](=O)[O-])c3C2=O)C1c1cccs1 (stereo not given) | 0 | 10 | 52* | -3 | 4 | -3 | 96 | i
COc1ccc(C(CCNC(C)c2ccccc2)c2ccc(F)cc2)cc1 (stereo not given) | 1 | 8 | 42* | 3 | -2 | -4 | 99 | i
CCOc1ccccc1C(=O)NCC(=O)OCc1csc(CC(=O)Nc2ccc(C)cc2)n1 | 0 | 10 | 85* | / | -10 | 8 | 12* | i
CC(C)(C)c1ccc(C2/C(=C(\O)c3ccc4c(c3)OCCO4)C(=O)C(=O)N2CCCN2CCOCC2)cc1 (stereo not given) | 0 | 1 | 1 | / | 5 | -4 | / | /
O=C(Oc1ccc2c(c1)O/C(=C\c1ccncc1)C2=O)c1cccs1 | 1 | 1 | 17 | / | 8 | / | / | /
COc1ccccc1NC(=O)Cn1c(=O)n(C)c(=O)c2sc3c(c21)COC(C)(C)C3 | 1 | 2 | 2 | / | -6 | 0 | / | /
COc1cc2c(cc1Cl)C(=O)C(F)(c1ccccc1)C(=O)N2 (stereo not given) | 1 | -1 | 81* | / | 8 | -4 | 13* | i
O=c1c(O)c(-c2ccc(O)cc2)oc2cc(O)cc(O)c12 | 0 | 0 | 7 | / | -9 | 4 | / | /
CC(C)c1ccc2[nH]c(O)c(N=NC(=O)c3cccc(S(=O)(=O)Nc4cccc(Cl)c4)c3)c2c1 | ? | 1 | 9 | / | -9 | -3 | / | /
COc1ccc([C@H]2/C=C\CN(C(=O)c3ccc(C)cc3)[C@@H](C)C(=O)N2Cc2ccc(F)cc2)cc1 | 0 | 7 | 15 | / | 1 | -4 | 106 | i
OC(CNCc1ccccc1)c1ccccc1 (stereo not given) | 0 | 0 | -5 | / | -3 | 11 | 110 | i
CN(CC(=O)N1CCN(c2ccccn2)CC1)S(=O)(=O)c1ccc(Cl)cc1 | 0 | 0 | 110* | / | -4 | -16 | 33* | i
COc1ccc(OC)c(CCNC(=O)C2CCN(c3nnc(-n4cccc4)s3)CC2)c1 | 0 | -2 | 51* | -5 | -16 | 4 | 89 | i
CN(CC(=O)N1CCN(c2ccc(F)cc2)CC1)S(=O)(=O)c1ccc(F)cc1 | 0 | 4 | -3 | -13 | -4 | 1 | 120 | i
CCCc1cc(=O)n2c(nc3ccccc32)[nH]1 | 0 | 0 | 68* | 1 | -9 | -6 | 95 | i
CC(C)n1c(SCC(=O)N2c3ccccc3CCc3ccccc32)nc2c1c(=O)n(C)c(=O)n2C | / | / | / | 0 | / | / | / | /
Cc1cccc2c1NC(=O)/C2=C\C(=O)c1cccs1 | 0 | 28 | 8 | 7 | 7 | -2 | / | /
COc1ccc(CNCCC(c2ccc(OC)cc2)c2ccccc2OC)cc1 (stereo not given) | 1 | 2 | 16 | / | 4 | -19 | 90 | i
CCN(CCO)c1ncnc2c1sc1nc(CC(C)C)c3c(c12)CC(C)(C)OC3 | 0 | 14 | 23 | -11 | 2 | -3 | 25* | i
Cn1c(N2CCN(c3ccccn3)CC2)nc2c1c(=O)n(Cc1ccc(Cl)cc1)c(=O)n2C | 1 | 8 | 127* | -3 | 2 | 8 | 23* | i
CCOC(=O)CSc1nnc(CNc2cccc(Cl)c2)n1-c1ccccc1 | 0 | -2 | 7 | -8 | -3 | -2 | / | /
O=C1NC[C@@H](Cc2ccc(O)cc2)N(CCCCC2CCCCC2)C1=O | / | / | / | / | -8 | / | / | /
COCc1ccc(CN2CCCC(C(=O)Nc3ccc(-c4cccc(OC)c4)cc3)C2)o1 (stereo not given) | 0 | 6 | 30 | / | -1 | -7 | 116 | i
SMILES | Bfl-1 A1 inh | NTR1 ag | B2AR ag | TLR4-MyD88 BLA | NOD2 RIPK2 PPI | TLR9-MyD88 inh | B2AR ag CP1 | B2AR FAP counter
NS(=O)(=O)c1ccc(-n2cccc2C=O)cc1 | -1 | 0 | -3 | -3 | -5 | 8 | / | /
CCN(CC)CCNC(=O)c1cc(-c2cccnc2)nc2ccc(S(=O)(=O)N3CCC(C)CC3)cc12 | 2 | 11 | 19 | / | 4 | 2 | 92 | i
O=C(CCCCCn1c(=O)[nH]c2ccsc2c1=O)NCc1cccs1 | 1 | -1 | 4 | 14 | 3 | 3 | / | /
Cc1cccc(-c2nnc(SCc3nc4ccccc4[nH]3)n2Cc2ccco2)c1 | 0 | 0 | -4 | 3 | -2 | 2 | 116 | i
CCOc1cc(/C=C2\C(=O)ON=C2c2ccccc2)ccc1OC | 0 | 16 | 12 | / | -4 | -1 | / | /
N=C1C(c2ccc(Br)cc2)=C(O)C2CCc3ccccc3N12 (stereo not given) | 0 | 0 | -2 | 1 | 4 | -3 | / | /
c1ccc(-n2cnc3ccccc32)nc1 | -1 | 2 | -17 | / | 5 | -7 | / | /
O=C(/C=C/c1ccccc1)c1ccccc1 | -2 | 6 | 12 | -5 | -7 | 1 | / | /
OCCN1CCN(C(c2cccs2)c2ccc3cccnc3c2O)CC1 (stereo not given) | / | / | / | 5 | / | / | / | /
COc1ccc(C(CCNCc2ccc(OC(C)C)cc2)c2ccccc2OC)cc1 (stereo not given) | -2 | 25 | 23 | / | 11 | 6 | 54* | i
O=C(COc1ccc(S(=O)(=O)N2CCCC2)cc1Cl)Nc1ccc2c(c1)OCO2 | 1 | 3 | -2 | -4 | -10 | -16 | 118 | i
COc1ccc(Cn2c(-c3ccccc3)nc3c(c(=O)c4ccccc4n3C)c2=O)cc1 | 1 | 13 | -3 | -9 | -9 | 3 | / | /
COc1ccc(N2C(=O)CS/C2=N\C(=S)Nc2ccccc2)cc1 | 0 | 1 | 0 | / | 1 | -6 | 92 | i
Cc1cccc2nc(COc3ccc4ccccc4c3Br)cn12 | 0 | 16 | 98* | / | -15 | 4 | 26* | i
CCc1cc2c(-c3ccccc3)cc(=O)oc2cc1OC(C)C(=O)O (stereo not given) | -1 | 0 | 6 | / | -11 | -8 | / | /
Cc1cc(=O)oc2cc(OCC(=O)N3CC(C)OC(C)C3)ccc12 (stereo not given) | 0 | -1 | / | 12 | / | / | / | /
CCOc1cnn(-c2cc(Oc3ccc(C)cc3)ncn2)c(=O)c1Cl | 1 | -1 | -16 | 8 | -9 | -8 | / | /

Compound activity from PubChem BioAssay.
